Assay outcomes from PubChem.
Shown are actives, neighbours in structure and some others; about 19% of the full set was active somewhere.
HT1080 IDH1KD tx = qHTS for induction of synthetic lethality in tumor cells producing 2HG: qHTS for the HT-1080-IDH1KD cell line; Potency, µM (top dose mostly 46.1 µM), for inactives: top-dose activity, negative = toxicity, hits mostly cytotoxic; HT-1080 IDH1 knockdown viability, ATP luminescence, 48 h; AID 686971, 2013; 360,000 compounds, 2% hits;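 note: potency is the fitted concentration of half-maximal effect; 0% = DMSO wells and -100% = cell-free medium wells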
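% activity derives from luminescence (CellTiter-Glo), normalised to DMSO and no-cell wells. HT-1080-IDH1KD cells, 750/well, had 48 h compound exposure at 37 °C.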
TDP1 cell CPT = qHTS for Inhibitors of human tyrosyl-DNA phosphodiesterase 1 (TDP1): qHTS in cells in presence of CPT | Potency, µM (doses to about 46.2 µM), for inactives: top-dose activity change, negative = growth inhibition, hits mostly inhibitors | chicken DT40 Tdp1-/-;hTDP1 cells + 20 nM CPT, ATP luminescence, 48 h | 420,000 compounds, 12% hits; note: potency is the fitted concentration of half-maximal effect; nearly all actives have a fitted effect of over 55% in size
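Chicken DT40 Tdp1-/- cells complemented with human TDP1, 400 cells/well, exposed to compounds plus 20 nM camptothecin for at least 48 h at 37 C; viability read as ATP content by CellTiter-Glo luminescence.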
HT1080-NT tox = qHTS for induction of synthetic lethality in tumor cells producing 2HG: qHTS for the HT-1080-NT fibrosarcoma cell line | Potency, µM (top dose mostly 46.1 µM), for inactives: top-dose activity, negative = less viability, most hits filed as cytotoxic | HT-1080-NT fibrosarcoma viability, CellTiter-Glo ATP luminescence, 48 h | AID 686970, 2013 | 360,000 compounds, 1.6% hits;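 note: NT is the 2HG producing partner of a matched IDH1 knockdown line; potency is the fitted concentration of half-maximal effect; 0% = DMSO-treated cells and -100% = media-only wells without cells; nearly all actives have a fitted effect of over 55% in size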
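Read-out is CellTiter-Glo luminescence after 10 minutes at room temperature, following 48 hours' compound treatment of HT-1080-NT cells (750 cells/well, RPMI, 5% FBS, 37 degrees C).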
DT40 TDP1 no CPT = qHTS for Inhibitors of human tyrosyl-DNA phosphodiesterase 1 (TDP1): qHTS in cells in absence of CPT | 420,000 compounds, 15% hits | DT40 Tdp1-/- hTDP1 cells, no CPT, ATP luminescence, 48 h | AID 686978, 2013 | Potency, µM (titrated, usually from 46.2 µM), for the others: top-dose activity change, negative = growth inhibition, hits mostly inhibitors; note: potency is the fitted concentration of half-maximal effect; nearly all actives have a fitted effect of over 55% in size
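Chicken DT40 Tdp1-/- cells stably complemented with human TDP1 were seeded at 400 cells/well with DMSO in place of 20 nM camptothecin. After compound pinning, cells grew at least 48 hr at 37 °C; viability read by CellTiter-Glo luminescence.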
IL-1B inflam inh = qHTS for Inhibitors of Inflammasome Signaling: IL-1-beta AlphaLISA Primary Screen. activity change, % at 57.5 µM. 360,000 compounds, 4.7% hits. THP-1 LPS/ATP IL-1B secretion, AlphaLISA, 16 h; active compounds read low. AID 743279, 2014; in the data active = activity change below about -50%; inconclusive = mostly about -30% to -49%
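THP-1 cells pretreated 1 hr with compounds (up to 57.5 uM final), then stimulated with LPS (250 ng/mL final) plus ATP (1.25 mM final); secreted IL-1B measured by AlphaLISA after 16 hr, decreased signal indicating inhibition.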
Numbers without * were called inactive; ? = inconclusive; . = no result given; [ ] = dose if it differs, or a comment. Unless noted, calls come from the whole dose curve; as a rule, active = well fitted curve in the direction sought with a large enough effect; inconclusive = small, poorly fitted or top-dose-only effect, or another doubt; inactive = no such curve, though single readings can be large; an effect the other way counts as inactive or inconclusive. Unless noted, % is set by controls: 0 for no effect and ±100 for the full control effect.

SMILES | HT1080 IDH1KD tx | TDP1 cell CPT | HT1080-NT tox | DT40 TDP1 no CPT | IL-1B inflam inh
COC(=O)Cc1c(C)c2ccc(OCC(=O)NC3CCS(=O)(=O)C3)cc2oc1=O (configuration not stated) | -0.3% | 1.7% | 6.5% | 14.4% | 2.7
CC(=O)/C(=N/Nc1ccccc1)Sc1nnc(C(O)c2ccccc2)n1-c1ccccc1 (configuration not stated) | 8.7% | ? | 7.3% | ? | -13.8
O=C(c1ccc(N2CCOCC2)c([N+](=O)[O-])c1)N1CCCC(C(F)(F)F)C1 (configuration not stated) | 13.6% | -20.2% | 1.0% | -24.8% | -6.1
CCOC(=O)C(=CNc1cc(OC)ccc1-n1cccc1)C(=O)OCC | -8.9% | ? | -1.9% | 20.6µM* | ?
Cc1nc(NN)c2c3c(sc2n1)COC(C)(C)C3 | -0.3% | -4.0% | -0.6% | -19.9% | 30.5
Cc1ccc(-c2[nH]nc(N)c2N=Nc2cccc(Cl)c2C)cc1 | ? | ? | ? | 13µM* | -76.2*
O=C(NC1(C(F)(F)F)C(=O)Nc2c1c(=O)[nH]c(=O)n2CCc1ccccc1)c1ccc(Cl)cc1 (configuration not stated) | . | 8.9% | . | 4.5% | .
Cc1ccc(-c2nnc(N3CCCCC3)c3ccccc23)cc1S(=O)(=O)N(C)C | 2.7% | 23.1µM* | 11.4% | ? | -57.3*
O=C(Nc1ccccc1)N(Cc1c[nH]c2ccccc12)C1CCCCCC1 | . | 11.6µM* | . | 18.4µM* | .
c1ccc(-c2nnc(C(c3ccccc3)c3ccccc3)o2)cc1 | 0.2% | 25.9µM* | -0.9% | 18.4µM* | -8.7
CC1CCc2c(cc(-c3ccccc3)n2-c2ccc(C(=O)NC(C)C)cc2)C1 (configuration not stated) | . | ? | . | 20.6µM* | .
CCOC(=O)c1ccc(Nc2c(-c3ccc(O)c(OC)c3)nc3nc[nH]n23)cc1 | . | 11.6µM* | . | 16.4µM* | .
O=C1NC[C@H](CCCCN2C[C@H](Cc3ccccc3)N(CCC3CCCCC3)C(=O)C2=O)N(CC2CCCCC2)C1=O | 4.6% | ? | 11.4% | 4.9% | 21.3
COc1ccccc1N(CC(=O)NCCSCc1cccc(Cl)c1)S(C)(=O)=O | -8.9% | ? | -11.2% | ? | 27.1
Cc1ccc(Cl)cc1NC(=O)CCC(=O)O | ? | -13.8% | 18.9% | 0.0% | 41.4
O=C(CSc1nc2ncc(Br)cc2[nH]1)Nc1ccccc1-c1ccccc1 | ? | 16.4µM* | ? | ? | -6.6
Cn1c(=O)[nH]c(=O)c2c1nc(NCCO)n2CC(O)COc1ccccc1 (configuration not stated) | . | -11.7% | . | -19.9% | .
O=C(NCC(O)c1ccc([N+](=O)[O-])cc1)C1=COCCO1 (configuration not stated) | -9.4% | 2.5% | 11.9% | -0.8% | -6.5
O=C1c2[nH]nc(-c3ccccc3O)c2C(c2cccc(OCc3ccccc3)c2)N1CCO (configuration not stated) | . | -1.2% | . | ? | .
COc1ccc(N(CC(=O)NC2CCCCC2)C(=O)CCC(=O)Nc2nc(C)cs2)cc1OC | -1.4% | -19.5% | 4.5% | -13.6% | 8.0
O=C(NCc1cccc(Cl)c1)C1CCCN(c2nn3cc(-c4ccc(F)cc4)nc3s2)C1 (configuration not stated) | . | ? | . | 23.1µM* | .
Cn1nc(NC(=O)CC(C)(C)CC(=O)O)c2ccccc21 | -10.7% | -0.5% | -0.3% | -9.8% | 23.2
O=c1c2ccccc2nc2c3ccccc3c(NCc3cccnc3)nn12 | 4.2% | 6.1% | -12.4% | 6.0% | -4.0
COC(=O)C1SCC2C(=O)N(Cc3ccc(Cl)c(Cl)c3)CC(=O)N21 (configuration not stated) | -0.4% | 23.1µM* | -6.9% | ? | -4.8
C[C@H]1CN=C(Nc2ccccc2)N1CCCC1CCCCC1 | -21.4% | ? | -2.7% | ? | ?
SMILES | HT1080 IDH1KD tx | TDP1 cell CPT | HT1080-NT tox | DT40 TDP1 no CPT | IL-1B inflam inh
O=C(/C=C/c1ccccc1Cl)Nc1cccc(O)c1 | -3.1% | ? | -6.5% | ? | -13.0
CCc1c(C)nc(N2CCN(c3ccccc3F)CC2)[nH]c1=O | 15.7% | ? | 13.3% | 23.1µM* | -2.6
CCOC(=O)N1CCN(S(=O)(=O)c2ccc(Br)s2)CC1 | 4.9%[9.24 µM] | ? | -6.6% | 13µM* | 14.5
Cc1ccc(S(=O)(=O)NCC(NCc2ccc(F)cc2)c2ccccc2)cc1 (configuration not stated) | 3.3% | ? | -0.3% | ? | 2.2
O=C(c1ccccc1F)N1CCN(c2ccc([N+](=O)[O-])c(NCc3cccnc3)c2)CC1 | -17.7% | ? | -20.7% | ? | .
Cn1ccnc1C(=O)c1cc(SCC(=O)NCc2ccccc2)nc2ccccc12 | ? | 6.51µM* | 10.3µM* | 5.17µM* | 65.2
COc1ccc(CN2CCN(c3ccccc3OC)CC2)cc1OC | -11.8% | -22.3% | -3.1% | -29.5% | -19.4
CN(CC(=O)Nc1ccccc1Cl)C(=O)CSc1nnc(-c2ccco2)n1C | 0.1% | 5.3% | 0.9% | 17.8% | 1.7
Cc1ccc(C(=S)NCS(=O)(=O)c2ccc(C)cc2)cc1 | ? | 13µM* | ? | 13µM* | -3.3
Cc1cccc(NC(=O)[C@H](Cc2ccccc2)NC(=O)OCc2ccccc2)c1 | -3.4% | -17.0% | -4.8% | ? | 0.0
CCc1nc(Nc2ccccc2OC)c2oc3ccccc3c2n1 | -20.8% | ? | -18.6% | ? | -54.2*
O=S(=O)(c1ccc(NC(=S)N/N=C/c2c3ccccc3cc3ccccc23)cc1)N1CCOCC1 | ? | 2.59µM* | ? | 3.66µM* | -10.9
COc1cccc(CNC(=O)Cn2cccc2C(=O)c2ccccc2)c1 | . | -13.9% | . | -11.4% | .
Cc1ccc(SCC(=O)Nc2ccc(O)c(-c3nc4cc(C)ccc4o3)c2)cc1 | . | ? | . | 20.6µM* | .
COc1ccccc1N(CC(=O)NCCSCc1ccccc1)S(=O)(=O)c1ccccc1 | -11.5% | ? | -1.5% | 23.1µM* | -20.5
CC(=O)Nc1cc(-c2ccc(CO)cc2)cn2c(-c3ccc(F)c(Cl)c3)cnc12 | ? | ? | 32.6µM* | ? | -27.7
Fc1ccccc1CSc1ncnc2c1ncn2C1CCCCO1 (configuration not stated) | -0.1% | -15.7% | -7.6% | ? | -8.3
CCN(C(=O)COC(=O)c1ccc2[nH]c(C)c(C)c2c1)c1c(N)n(Cc2ccccc2)c(=O)[nH]c1=O | 2.3% | 18.4µM* | 4.7% | -29.6% | 0.0
Cc1occc1-c1nnc(SCC(=O)Nc2ccccc2-c2ccccc2)n1C | 7.4% | ? | 3.1% | 15.8µM* | -10.8
